The panel holds about 83,000 compounds, 20% with a hit somewhere; the sample as a whole holds those more often.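 Step 1: grow cells in 96-well plates. Step 2: add test compound at a single concentration. Step 3: incubate 48 h. Step 4: record percent growth.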 Values without a mark were called inactive. Activity calls are given as the source filed them. Rule for the calls: active = growth percent below 10; inactive = the rest.
Columns and labels:
Assay in all cases: NCI-60 one-dose screen, 48 h (100 = growth as untreated, 0 = no growth, -100 = all killed)
Settings in all cases: 10 µM unless noted
[1] = tested on: DU-145 prostate
[2] = tested on: K-562 leukemia
[3] = tested on: MALME-3M melanoma
[4] = tested on: MDA-MB-231 breast
[5] = tested on: RXF 393 renal
[6] = tested on: SF-268 CNS
[7] = tested on: SF-539 CNS
[8] = tested on: UACC-257 melanoma
[9] = tested on: M14 melanoma
[10] = tested on: HCT-15 colon
[11] = tested on: HT29 colon
[12] = tested on: SNB-75 CNS
[13] = tested on: SNB-19 CNS
[14] = tested on: U251 CNS
[15] = tested on: PC-3 prostate
[16] = tested on: SK-MEL-5 melanoma
[17] = tested on: UACC-62 melanoma
[18] = tested on: SK-MEL-28 melanoma
[19] = tested on: SF-295 CNS
[20] = tested on: LOX IMVI melanoma

| SMILES | growth [1] | growth [2] | growth [3] | growth [4] | growth [5] | growth [6] | growth [7] | growth [8] | growth [9] | growth [10] | growth [11] | growth [12] | growth [13] | growth [14] | growth [15] | growth [16] | growth [17] | growth [18] | growth [19] | growth [20] |
| --- | --- | --- | --- | --- | --- | --- | --- | --- | --- | --- | --- | --- | --- | --- | --- | --- | --- | --- | --- | --- |
| COc1cc(C(=O)/C=C/c2cc(-c3ccc4c(c3)OCO4)n[nH]2)cc(OC)c1OC | 0.359% (active) | -17% (active) | 68.5% | 30.6% | 1.1% (active) | -8.16% (active) | -51.9% (active) | 76.5% | 81.4% | 19.6% | 3.4% (active) | 26.7% | 33.2% | 5.54% (active) | 6.51% (active) | 63% | 55.7% | 76.2% |  |  |
| Cc1ccc2c(c1)c(-c1nc(-c3c[nH]c4ncccc34)cs1)cn2C | 115% | 81% |  | 75.7% | 97.4% | 128% | 92% | 115% | 101% | 86.5% | 69% | 91.2% | 107% | 98.6% | 85.7% | 98.8% | 94.5% | 109% | 101% |  |
| Cn1cc(-c2nc(-c3cn(C)c4ncccc34)cs2)c2ccccc21 | 58.9% | 12.6% |  | 48.6% | 35.5% | 45.4% | 27.6% | 60.6% | 8.62% (active) | 20.4% | 9.24% (active) | 20.9% | 51.4% | 31.8% | 53.6% | 21.9% | 33.2% | 46.5% | 20.7% |  |
| O=C(/C=C/c1cccc(O)c1)c1ccccc1O | 83.2% | 80% |  | 80.3% | 89.9% | 94.2% | 102% | 86.8% | 96.4% | 92.9% | 87.7% | 72% | 90.1% | 77% | 83.8% | 92.3% | 87.4% | 98.2% | 98.6% |  |
| O=C(/C=C\c1ccc2c(c1)OCO2)/C=C/c1ccc2c(c1)OCO2 | 90.7% | 4.27% (active) | 98.2% |  | 85% | 93.3% | 26.2% | 98.2% | 40% | 11% | 32.1% | 75.7% | 68.9% |  | 91.1% | 84% | 75.1% | 105% | 89.7% |  |
| COc1c(N)c2c(c([N+](=O)[O-])c1OC)C(=O)OC2 | 116% | 119% |  | 115% | 112% | 106% | 104% | 102% | 109% | 105% | 102% | 98.7% | 102% | 110% | 96.7% | 113% | 102% | 108% | 107% |  |
| NC(=O)[C@@H]1CC2CCC1C2 (stereo partly drawn) | 50.4% | 45.5% | 101% | 123% | 110% |  | 91.9% | 111% | 118% | 98.2% | 117% | 85.1% | 111% |  | 91% | 109% | 110% | 109% |  | 106% |
| O=C(O)c1cccc2c1Cc1cc([N+](=O)[O-])ccc1-2 | 109% | 108% |  | 102% | 118% | 104% | 93% | 109% | 110% | 106% | 112% | 83.5% | 108% | 104% | 110% | 105% | 102% | 108% | 115% |  |
| CCN(CC)CCCCCCNc1ccnc2cc(Cl)ccc12 | 92.8% | 30.1% | 99.6% | 51.8% |  | 77.4% | 52.5% | 102% | 38% | 92.6% | 27% | 87% | 113% | 85.3% | 87% | 80.8% |  | 106% | 97% | 78% |
| Nc1nc(Br)nc2c1ncn2C1CC(O)C(CO)O1 (stereo not drawn) | 52.7% | 79% | 90.2% | 87.2% |  | 73.9% | 77.8% | 87.7% | -0.9% (active) | 59.1% | 66.3% | 77.4% | 48.6% | 68.7% | 70.1% |  |  | 95.8% | 94.3% | 82.4% |
| O=C1C=Cc2ncccc2C1=O | 78.9% | 0.688% (active) | 89.9% |  | 106% | 97% | 86.3% | 88.1% | 95.5% | 80.3% | 108% | 119% | 85.2% |  | 88.5% | 92.9% | 90.7% | 121% | 102% |  |
| Cn1cc(-c2nc(-c3c[nH]c4ncccc34)cs2)c2cc(Cl)ccc21 | 54.4% | 9.43% (active) |  | 55.3% | 63.4% | 65.4% | 71.7% | 56% | 42.2% | 31.2% | 38.5% | 63.6% | 74.4% | 40% | 42.4% | 83.3% | 64.3% | 80.1% | 24.4% |  |
| Nc1c(Cl)cc(N=Nc2ccccc2)cc1Cl | 101% | 92.5% |  | 84.2% | 108% | 102% | 103% | 100% | 105% | 93% | 100% | 74% | 100% | 94.5% | 96.2% | 94.3% | 57.5% | 106% | 89.7% |  |
| Oc1cccc2oc(=S)[nH]c12 | 118% | 118% |  | 99.1% | 112% | 111% | 88.8% | 114% | 111% | 102% | 113% | 86.4% | 106% | 109% | 111% | 105% | 101% | 104% | 118% |  |
| CN(C)c1ccc(N=C2C=CC(=O)C=C2)cc1 | 112% | 64.2% | 85.8% | 46.4% |  | 101% | 65% | 119% | 95.6% | 97.7% | 97.1% | 77.6% | 83.6% | 76.5% | 64.4% | 87.2% |  | 97.4% | 95.1% | 80.6% |
| COCCNC1=C(Cl)C(=O)c2ccccc2C1=O | 53.9% | 99.8% |  | 99.6% | 105% | 95.6% | 136% | 100% | 96.9% | 90.3% | 101% | 74.5% | 102% | 91.3% | 117% | -6.75% (active) | 90.9% | 109% | 75.1% |  |
| COc1cccc2c1C(=O)c1c(O)c3c(c(O)c1C2=O)C[C@@](O)(C(=O)CO)C[C@@H]3OC1C[C@H](N)[C@H](O)[C@H](C)O1 (stereo partly drawn) | 3.11% (active) | -2.21% (active) | -57.6% (active) | -9.32% (active) |  | -31.7% (active) | -29.8% (active) | -35% (active) | -71.6% (active) | 18.4% | -13.1% (active) | -76.1% (active) | 8.7% (active) | 2.94% (active) | -2.52% (active) | -86.4% (active) | -59% (active) | -30% (active) | -22.4% (active) |  |
| O=[N+]([O-])c1cccc(/C=N\Nc2ccccc2)c1 | 80.2% | 16.6% |  | 55.7% | 101% | 62.5% | 96.7% | 95.3% | 33.7% | 58% | 80% | 78.5% | 95.5% | 83.4% | 67% | 92.5% | 4.87% (active) | 103% | 49.2% |  |
| CC(=O)O[C@H]1CC[C@@]2(C)C(=CC[C@@H]3[C@@H]2CC[C@]2(C)C(=O)N(O)C(=O)C[C@@H]32)C1 | 86.9% | 49.9% |  | 97.9% | 74% | 91.7% | 105% | 106% | 96.4% | 58.9% | 89.2% | 75.8% | 95.5% | 69.3% | 75.7% | 98.4% | 100% | 89.6% | 98.9% |  |
